This is part of a sample that, as a whole, favours compounds with a hit. Of some 83,000 tested, about 20% had one in any assay.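 Assay: single dose, 48 h. Readout: percent growth (0 = no net growth; negative = cell death). Active: <10.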 Unmarked numbers belong to inactive results. Active and inactive are the calls of the source.
Columns and labels:
Assay in all cases: NCI-60 one-dose screen, 48 h (100 = growth as untreated, 0 = no growth, -100 = all killed)
Conditions in all cases: 10 µM unless noted
K-562 leukemia = test system: K-562 leukemia
MALME-3M melanoma = test system: MALME-3M melanoma
MDA-MB-231 breast = test system: MDA-MB-231 breast
RXF 393 renal = test system: RXF 393 renal
SF-268 CNS = test system: SF-268 CNS
SF-295 CNS = test system: SF-295 CNS
SF-539 CNS = test system: SF-539 CNS
UACC-257 melanoma = test system: UACC-257 melanoma
HCT-15 colon = test system: HCT-15 colon
HT29 colon = test system: HT29 colon
SNB-75 CNS = test system: SNB-75 CNS
SNB-19 CNS = test system: SNB-19 CNS
U251 CNS = test system: U251 CNS
PC-3 prostate = test system: PC-3 prostate
UACC-62 melanoma = test system: UACC-62 melanoma
SK-MEL-28 melanoma = test system: SK-MEL-28 melanoma
SK-MEL-2 melanoma = test system: SK-MEL-2 melanoma
SK-MEL-5 melanoma = test system: SK-MEL-5 melanoma
LOX IMVI melanoma = test system: LOX IMVI melanoma
M14 melanoma = test system: M14 melanoma

Compound | growth (K-562 leukemia) | growth (MALME-3M melanoma) | growth (MDA-MB-231 breast) | growth (RXF 393 renal) | growth (SF-268 CNS) | growth (SF-295 CNS) | growth (SF-539 CNS) | growth (UACC-257 melanoma) | growth (HCT-15 colon) | growth (HT29 colon) | growth (SNB-75 CNS) | growth (SNB-19 CNS) | growth (U251 CNS) | growth (PC-3 prostate) | growth (UACC-62 melanoma) | growth (SK-MEL-28 melanoma) | growth (SK-MEL-2 melanoma) | growth (SK-MEL-5 melanoma) | growth (LOX IMVI melanoma) | growth (M14 melanoma) [%]
COc1ccc(C(=O)c2cc(C(=O)/C=C/c3c(Cl)cccc3Cl)c3cc(C)ccn23)cc1 | 94.2% | 97.1% | 96.9% | 108% | 98% | 101% | 94.6% | 102% | 99.9% | 103% | 76.7% | 98.8% | 100% | 91.3% | 94% | 108% | 101% | – | – | –
O=C1Nc2cc(Cl)ccc2/C1=C\c1ccc(OCc2ccc([N+](=O)[O-])cc2)cc1 | 83.1% | 75.1% | 66.2% | 64.3% | 86.4% | 68.2% | 80.7% | 89.5% | 77.8% | 76.8% | 57.5% | 91% | 81.6% | 59.4% | 67.8% | 84.7% | 101% | 84.4% | 65.8% | –
COc1ccccc1/C=C/C=N/NC1=NC2C(S1)N(C)C(=O)N2C (stereo not given) | 9.44% (active) | 43.8% | 40% | -20.8% (active) | 52% | 16.2% | 5.56% (active) | 78.8% | 30.4% | 6.54% (active) | 18.5% | 29.1% | 25.1% | 30.2% | 46.7% | 56% | 23.9% | 33.8% | 35.3% | –
CCN1C(=S)N(CC)C2C1N=C(SC)N2/N=C/C=C/c1ccccc1[N+](=O)[O-] (stereo not given) | 68.1% | 93.8% | 89.7% | 115% | 88.5% | 90.4% | 81.1% | 109% | 79.2% | 93.5% | 82.2% | 103% | 96.5% | 85% | 85.1% | 105% | 123% | 96.2% | 116% | –
c1ccc2c(NCCCN3CCOCC3)c3oc4ccccc4c3nc2c1 | 2.74% (active) | -25.9% (active) | -27.9% (active) | -76.2% (active) | -3.87% (active) | -17.6% (active) | -29.5% (active) | -7.26% (active) | 0.78% (active) | -48.2% (active) | -4.26% (active) | 5.03% (active) | -2.33% (active) | 7.6% (active) | -52.1% (active) | -46.9% (active) | -75.4% (active) | -90.4% (active) | -38.6% (active) | –
COc1ccc(N/N=C/c2c(-c3ccc(S(C)(=O)=O)cc3)nc3ccccn23)cc1 | 8.66% (active) | 75.1% | 38.7% | 79.3% | 55.7% | 6.91% (active) | 55.4% | 70.6% | 19.3% | 64.4% | 62.6% | 78.6% | 69.4% | 29.1% | 10.8% | 51.5% | 53.8% | 59.5% | – | –
CC(C)Sc1nc(Nc2ccc(S(N)(=O)=O)cc2)c(C#N)c(-c2ccc(F)cc2)n1 | 36.3% | 14.8% | 38.6% | – | 39.1% | – | – | 93.3% | 43.5% | – | – | – | – | 40.9% | 46.5% | 78% | 92.5% | 54.3% | – | 17.9
COc1ccc(/C=C2\SC(=Nc3cc(C)on3)NC2=O)cc1 | 100% | 95.9% | 106% | 102% | 104% | 95.2% | 99.3% | 96.7% | 99.3% | 108% | 97% | 96.4% | 109% | 96.7% | 95.1% | 106% | 115% | 99.3% | – | –
O=C(CSc1nc2sc3c(c2c(=O)n1-c1ccc(Cl)cc1)CCCC3)NNC(=O)Nc1cccc(C(F)(F)F)c1 | 13.1% | 29.8% | 59% | 81.7% | 40.8% | 6.43% (active) | 51.1% | 35.3% | 12.9% | 26.2% | 36.3% | 21.8% | 16.7% | 7.37% (active) | 17.3% | 33.2% | -8.08% (active) | 35.4% | -17% (active) | –

From PubChem BioAssay (NCI)
